Screens as filed in PubChem.
Only some compounds are listed: those with a hit (about 5.9% of all), similar ones and a draw of the others.
Rtt109 HAT inh = inhibitors of C. albicans Rtt109/Vps75 HAT, primary screen, biochemical, ThioGlo CoA-SH fluorescence, plate reader; Histone acetyltransferase RTT109 (Candida albicans (strain SC5314 / ATCC MYA-2876)), …; purified Rtt109/Vps75, 4 h; inhibition, % at 34.9 µM; actives 0.16% (n = 330,000);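 active = inhibition of at least 50% in every replicate; inconclusive = best replicate reaches 50% inhibition but some replicates fall short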
PRMT1 FP inh = PRMT1 methyltransferase inhibitors, primary screen, biochemical, fluorescence polarization | inhibition, % at 2.79 µM | recombinant PRMT1, activity-based probe fluorescence polarization | Protein arginine N-methyltransferase 1 (Homo sapiens), Q99873 | actives 1.3% (n = 370,000);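 active = inhibition above about 21% made by adding two undisclosed values, limit read from the data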
Target sequence (Q99873 whole entry, looked up): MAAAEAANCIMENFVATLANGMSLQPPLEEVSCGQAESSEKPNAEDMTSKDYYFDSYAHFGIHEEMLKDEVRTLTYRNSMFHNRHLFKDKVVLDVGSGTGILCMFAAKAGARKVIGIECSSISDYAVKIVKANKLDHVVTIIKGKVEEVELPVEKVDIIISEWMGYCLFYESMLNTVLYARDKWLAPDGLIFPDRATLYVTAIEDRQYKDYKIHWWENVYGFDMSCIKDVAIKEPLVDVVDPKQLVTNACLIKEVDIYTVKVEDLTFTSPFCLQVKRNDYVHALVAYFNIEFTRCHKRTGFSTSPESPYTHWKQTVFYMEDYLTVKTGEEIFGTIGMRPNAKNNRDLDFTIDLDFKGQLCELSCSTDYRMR
LANA-H2A inh = blockers of LANA interaction with H2A/H2B – biochemical, FP readout, HTS, primary screen. Protein LANA1 (Human herpesvirus 8 type P (isolate GK18)), Q9QR71. cell-free LANA-H2A/H2B peptide, fluorescence polarization. inhibition, % (concentration not given with the values). actives 0.6% (n = 320,000); in the data active = inhibition mostly above about 10%, no sharp cut-off; inactive = mostly below about 6.7%
rCAG RNA binder = binders of r(CAG) RNA repeats, primary screen, biochemical, fluorescence. actives 1.3% (n = 370,000). r(CAG) RNA repeat, TO-PRO-1 dye displacement fluorescence. inhibition, % at 3 µM. AID 651821, 2012;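 active = inhibition above the plate cutoff, the mean of all test compounds on that plate plus 3 SD, cut at about 35% in these data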;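 also: higher means more dye released from RNA so lower well fluorescence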
ALR inh = inhibitors of human ALR sulfhydryl oxidase, primary screen, biochemical, H2O2 detection, HRP-luminol luminescence, single point. inhibition, % (concentration not given with the values). AID 485317, 2010. purified ALR, DTT oxidation. actives 3.8% (n = 290,000). FAD-linked sulfhydryl oxidase ALR (Homo sapiens), P55789;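 active = mean replicate inhibition above about 79%, with every replicate also reaching it, limit read from the data; inconclusive = only one of the two criteria met; inactive = mean below limit and not every replicate reaching it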
Target sequence (P55789 whole entry, looked up): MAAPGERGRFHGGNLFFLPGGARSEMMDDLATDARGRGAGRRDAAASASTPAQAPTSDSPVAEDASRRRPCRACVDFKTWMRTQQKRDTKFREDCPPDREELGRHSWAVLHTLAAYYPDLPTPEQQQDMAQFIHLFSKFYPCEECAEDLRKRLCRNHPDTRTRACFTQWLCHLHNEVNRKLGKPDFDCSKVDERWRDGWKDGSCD
ABHD5 PLIN5 PPI = ABHD5-PLIN5 interaction inhibitors, primary screen, cell lysate, split luciferase complementation, luminescence; Perilipin-5 (Homo sapiens) + 1-acylglycerol-3-phosphate O-acyltransferase ABHD5 (Homo …; Split G. princeps luciferase complementation, 4 h; inhibition, % at 4 µM; actives 0.78% (n = 360,000); AID 602281, 2012;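 active = inhibition above the mean inhibition across every tested compound plus 3 SD, cut at about 22% in these data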
Of the large screens only hits and unclear results are named; the others gave an inactive call.

CCCCN(CCCC)CCCNC(=O)Cn1cc(C)c(=O)[nH]c1=O	none (no result: Rtt109 HAT inh, LANA-H2A inh, ALR inh, ABHD5 PLIN5 PPI)
Cc1ccc(-c2nc3ccccc3nc2Cl)cc1	ALR inh 91
COc1ccc(-c2oc3c(c2C(=O)OCCO)C(OCCO)CCC3)cc1 (stereo not given)	none (no result: Rtt109 HAT inh, LANA-H2A inh, ALR inh)
CCOc1cc2[nH]c(=S)n(CCCN3CCOCC3)c(=O)c2cc1OCC	none
CC(C)C[C@H]1CNC(=S)N1C[C@H]1CCCN1C[C@H](Cc1ccc(O)cc1)N1C[C@H](Cc2ccc(O)cc2)N(CC2CCCCCC2)C1=S	ABHD5 PLIN5 PPI 27 (no result: Rtt109 HAT inh, LANA-H2A inh, ALR inh)
Cc1ccccc1C(=O)n1ccc2ccc(-c3ccc4ccn(Cc5ccccc5)c4c3)cc21	none (no result: Rtt109 HAT inh, LANA-H2A inh, ALR inh, ABHD5 PLIN5 PPI)
O=C(NNC(=O)c1cccc([N+](=O)[O-])c1)c1ccncc1	none
CC(Nc1nc(Nc2ccc(F)cc2)nc(SCC(N)=O)n1)c1ccccc1 (stereo not given)	none
O=C(NN1C(=O)/C(=C/c2ccc(O)cc2)SC1=S)c1ccccc1O	ALR inh 99
Cc1ccc(/C=N/NC(=O)c2c(C)nc3ccc(Cl)cn23)cc1	none (no result: Rtt109 HAT inh, LANA-H2A inh, ALR inh, ABHD5 PLIN5 PPI)
Nc1nc(-c2ccc(-c3ccccc3)cc2)cs1	ALR inh 99
Cc1nc2ccccn2c1C(=O)NNC(=S)Nc1ccc(Cl)cc1	ALR inh 87
CN(C)CCNC(=O)c1cccc(-c2cc(NC=O)c3ncc(-c4cccc(C(F)(F)F)c4)n3c2)c1	none (no result: Rtt109 HAT inh, LANA-H2A inh, ALR inh)
Cc1nc2nc[nH]n2c(=O)c1CCOC(=O)c1ccccc1F	LANA-H2A inh 10
CC(=O)C1=C(O)C(=O)N(c2cc(C(C)(C)C)on2)C1c1ccc(C(C)C)cc1 (stereo not given)	none (no result: PRMT1 FP inh, rCAG RNA binder)
COc1cccc(-c2cc3nc(C)c(C)c(N4CCN(C(=O)c5ccoc5)CC4)n3n2)c1	none (no result: Rtt109 HAT inh, LANA-H2A inh, ALR inh)
COc1cc(/C=C2\C(=N)N3N=CSC3=NC2=O)ccc1OS(=O)(=O)c1ccccc1	ALR inh 98
COCCCOc1ccnc(CS(=O)c2nc3ccccc3[nH]2)c1C (stereo not given)	none
Cc1ccccc1CN(C)C(=O)COC(=O)CSc1ccc([N+](=O)[O-])cc1	ALR inh 99
CC(=O)c1ccc(NC(=O)C(NC(=O)c2ccccc2)=C(C)C)cc1	none
CC(C)(C)OC(=O)NCc1ccccc1/C=C/S(=O)(=O)NCc1ccc(F)cc1	none (no result: Rtt109 HAT inh, LANA-H2A inh, ALR inh, ABHD5 PLIN5 PPI)
O=C(Nc1ccccc1C(=O)N/N=C/c1ccc(O)cc1)c1ccccc1	ALR inh 94
O=[N+]([O-])c1cccc(N/N=C/c2cccc(O)c2O)c1	ALR inh 100
COc1ccccc1/C=C/C(=O)OCC(=O)Nc1nnc(-c2ccccc2)o1	none (no result: Rtt109 HAT inh, LANA-H2A inh, ALR inh)
CC1(C(=O)NS(=O)(=O)c2ccccc2)CCN1C(=O)Cc1cc(F)ccc1F (stereo not given)	none (no result: Rtt109 HAT inh, LANA-H2A inh, ALR inh)
CC(COc1ccc([N+](=O)[O-])cc1Cl)CN1CCC(C(O)(c2ccccc2)c2ccccc2)CC1 (stereo not given)	none (no result: Rtt109 HAT inh, LANA-H2A inh, ALR inh, ABHD5 PLIN5 PPI)
COc1ccc(N2CCN(C(CNC(=O)C(=O)NCCCO)c3ccco3)CC2)cc1 (stereo not given)	ALR inh 86
O=C(Nc1ccccc1Cl)c1cc(S(=O)(=O)N2CCCCC2)ccc1N1CCOCC1	Rtt109 HAT inh 60
COCc1cc(Sc2ccc(Br)cc2)nc(-c2ccccc2)n1	ALR inh 99.5
CCN(CC)c1ccc(CC(=O)NC(C)Cc2ccccc2)cc1 (stereo not given)	ALR inh 100
CN1CCN(C2=Nc3ccccc3Oc3ccc(Cl)cc32)CC1	LANA-H2A inh 14 (no result: ALR inh)
COc1cccc(OCCOc2c(OC)cccc2OC)c1	LANA-H2A inh 14
COc1ccc(C(=O)NNS(=O)(=O)c2ccc(OC)cc2)cc1	ALR inh 87
Cc1cccc(OCc2nnc(SCC(=O)N(c3ccccc3)C3CCS(=O)(=O)C3)o2)c1 (stereo not given)	none (no result: ALR inh)
O=C(c1ccco1)N1CCN=C1SCc1c(F)cccc1Cl	none
O=C(CSC1CCCCC1)N1CCN(c2ccccc2)CC1	ALR inh 98
O=C(CSCc1cccc(F)c1)N1CCN(c2ccccc2)CC1	ALR inh 98 (no result: PRMT1 FP inh, rCAG RNA binder)
COc1cc(C2N(Cc3ccccc3)CCN2Cc2ccccc2)ccc1OC(C)=O	none
N#Cc1c(NC(=O)CSc2n[nH]c(N)n2)oc(-c2ccccc2)c1-c1ccccc1	ALR inh 79
Cc1ccc(N/N=C2/CCCNC2=O)cc1	ALR inh 90.0
COC(=O)[C@@H]1[C@H]2C[C@H]3c4[nH]c5ccccc5c4CCN3C[C@@H]2CC[C@@H]1O	none
Oc1nc(Nc2cccc(Cl)c2)sc1/C=C1\C=Nc2ccccc21	rCAG RNA binder 55
Cc1cc(C)n2c(SCC(=O)Nc3ccccc3)nnc2n1	none
CC(C)Cn1c(N)c(C=O)c(=O)n(C)c1=O	ALR inh 100 (no result: Rtt109 HAT inh)
COC(=O)[C@]12C[C@H](CC(=O)NCc3ccc(C)o3)C(=O)N(Cc3cccc4ccccc34)C1=C[C@H](C1CCCC1)O[C@@H]2C	none (no result: Rtt109 HAT inh, LANA-H2A inh, ALR inh, ABHD5 PLIN5 PPI)
CCOc1ccc(/C(O)=C/C(=O)C(=O)Nc2ccc(S(=O)(=O)NC(C)=O)cc2)cc1	ALR inh 98.0
Cc1nc(Sc2ccccc2)c(C#N)cc1-c1ccccc1	LANA-H2A inh 130 (no result: PRMT1 FP inh, rCAG RNA binder)
O=S1(=O)c2ccc(Br)cc2OC[C@H](Cc2ccccc2)N1Cc1cn(CCC2OCCO2)nn1	none (no result: Rtt109 HAT inh, LANA-H2A inh, ALR inh, ABHD5 PLIN5 PPI)
CCC1(c2ccc(Cl)cc2)NC(=S)N(c2ccc(C)c(C)c2)N1 (stereo not given)	ALR inh 97 (no result: Rtt109 HAT inh)
COc1ccc(N2CCN(CC(=O)NC(C)c3ccccc3)CC2)cc1 (stereo not given)	ALR inh 95
Cn1cccc1/C=N/n1c(-c2ccc(Cl)cc2)n[nH]c1=S	none
COc1ccc(S(=O)(=O)Nc2nc3ccccc3nc2Nc2cccc(C(=O)O)c2)cc1	ALR inh 98
Cn1nc([N+](=O)[O-])nc1Oc1ccccc1C(=O)N1CCOCC1	LANA-H2A inh active
COc1cc(C2NC(=O)C(C#N)=C(Nc3cccc(C)c3)S2)ccc1O (stereo not given)	Rtt109 HAT inh 147 (no result: ALR inh)
Cc1cccc(-c2nc(CSCC(=O)N3CCN(Cc4ccc5c(c4)OCO5)CC3)c(C)o2)c1	ALR inh 98.4
COc1cc(/C=C2\SC(=S)N(NC(C)=O)C2=O)ccc1OC(=O)c1ccco1	ALR inh 98
COc1ccc(/C=N/Nc2nc3ccccc3[nH]2)cc1OC	ALR inh 98.9
